# Several values for one entry are separate records, joined by “and”; a condition that tells them apart may be missing. Equal values may be shown once. Results filed as inconclusive are left out. Activity calls are given as the source filed them. Unless noted, the rule behind the calls is not given here.
# Experiments:
# [1] = compounds altering circadian rhythm period length – cell-based, LOPAC library, luminescence reporter (AID 2774); conditions: circadian reporter cells, at 7 µM, actives lie on both sides;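 note: values are relative to mean of DMSO wells on each plate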
# [2] = system: Hepatitis C virus NS3 helicase; experiment: blockers of NS3h binding to ssDNA – biochemical, fluorescence polarization, LOPAC1280 library, primary screen (AID 687035; in the data active = inhibition above about 37%); conditions: Purified HCV NS3 helicase, Cy5-dT15 ssDNA binding fluorescence polarization; stronger effect = higher value; concentration not given here
# [3] = compounds altering Cy5-DNA-NS3h complex signal – biochemical, LOPAC1280, artefact control for HCV NS3 helicase inhibitor project (AID 687037); conditions: Cy5-DNA-NS3h complex fluorescence interference counterscreen
# [4] = viability loss with induced miR-34 in A549 – imaging, A549 dox-inducible miR-34, nuclei and caspase counts, primary screen (AID 1347080;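 active = compounds whose cell count with miR-34 switched on is under 0.7 times the count with it off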); conditions: A549 miR-34 inducible, Hoechst nuclei count, 48 h
# [5] = galactose survival enhancers in mitochondrial complex I cybrids – cell-based, galactose medium, ATP luminescence, primary screen (AID 1645843;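 active = z-score of at least 1.8 in each of two replicates, scored against plate mean and spread of sample wells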;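 note: positive z means more ATP and so rescue of galactose-driven cybrid death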); conditions: complex I mutant cybrid cells, 72 h, stronger effect = higher value
# [6] = molecular target: ATP-dependent translocase ABCB1 (Homo sapiens) (UniProt P08183); experiment: P-glycoprotein substrate transport blockade – cell-based (AID 377; in the data active = fluorescence slope change above about 50%); conditions: MDR1-expressing cells, fluorescent substrate accumulation slope; stronger effect = higher value; concentration not given here
# ATP-dependent translocase ABCB1 (Homo sapiens), sequence (P08183 whole entry, looked up): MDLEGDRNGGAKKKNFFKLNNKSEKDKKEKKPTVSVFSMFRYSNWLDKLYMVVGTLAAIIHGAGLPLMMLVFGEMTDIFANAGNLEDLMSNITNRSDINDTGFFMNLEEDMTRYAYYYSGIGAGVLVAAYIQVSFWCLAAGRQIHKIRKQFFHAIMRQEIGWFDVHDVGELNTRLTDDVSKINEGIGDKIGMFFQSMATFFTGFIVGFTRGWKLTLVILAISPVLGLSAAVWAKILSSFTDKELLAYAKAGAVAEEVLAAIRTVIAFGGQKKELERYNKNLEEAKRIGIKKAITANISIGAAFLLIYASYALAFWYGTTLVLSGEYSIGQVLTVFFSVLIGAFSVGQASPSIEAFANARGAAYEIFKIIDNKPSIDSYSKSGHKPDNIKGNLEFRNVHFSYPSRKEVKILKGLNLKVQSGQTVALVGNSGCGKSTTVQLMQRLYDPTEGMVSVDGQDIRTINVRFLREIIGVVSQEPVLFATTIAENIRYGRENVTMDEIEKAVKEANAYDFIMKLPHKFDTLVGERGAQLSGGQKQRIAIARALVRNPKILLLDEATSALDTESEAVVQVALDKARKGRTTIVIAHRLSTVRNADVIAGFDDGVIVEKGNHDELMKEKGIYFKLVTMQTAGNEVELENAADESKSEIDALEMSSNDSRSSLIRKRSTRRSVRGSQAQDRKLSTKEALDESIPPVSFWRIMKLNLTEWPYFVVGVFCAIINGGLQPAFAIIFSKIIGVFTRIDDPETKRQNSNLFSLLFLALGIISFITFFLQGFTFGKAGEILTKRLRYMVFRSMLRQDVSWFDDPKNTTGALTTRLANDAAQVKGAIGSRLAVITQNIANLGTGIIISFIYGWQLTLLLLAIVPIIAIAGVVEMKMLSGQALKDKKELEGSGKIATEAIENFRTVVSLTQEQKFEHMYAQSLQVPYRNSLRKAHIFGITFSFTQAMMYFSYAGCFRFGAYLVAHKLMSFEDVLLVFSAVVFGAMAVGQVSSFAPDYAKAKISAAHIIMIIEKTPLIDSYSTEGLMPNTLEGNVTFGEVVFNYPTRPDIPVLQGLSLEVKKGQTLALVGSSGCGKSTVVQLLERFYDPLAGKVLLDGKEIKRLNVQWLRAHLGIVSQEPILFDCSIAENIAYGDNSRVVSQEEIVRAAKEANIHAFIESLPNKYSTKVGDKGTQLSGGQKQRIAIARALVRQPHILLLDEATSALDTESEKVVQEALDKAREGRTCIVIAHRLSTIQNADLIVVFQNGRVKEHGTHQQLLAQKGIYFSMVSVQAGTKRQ
# [7] = compounds altering viability of human ES cells (AID 493140); conditions: human embryonic stem cell survival screen; stronger effect = higher value;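 note: cells exposed to compounds for four days before counting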
# [8] = P. berghei load reduction in hepatocytes – cell-based, HepG2, luciferase luminescence, HepG2 viability, primary screen (AID 624349; in the data active = parasite load remaining mostly below about 12%, no sharp cut-off; inactive = mostly above about 10%;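 note: 100% = mean of DMSO negative control wells on the same plate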); conditions: P. berghei liver stage in HepG2, luciferase luminescence, concentration not given here; parasite load remaining: stronger effect = lower value; viability: measured here: HepG2 viability without parasites
# [9] = growth inhibition, single agent or in combination, cell-based, chromothripsis tumors, cisplatin or BGB combos (AID 1671449; in the data active = inhibition above about 80%;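 note: cells exposed for 96 hours; 0% = vehicle DMSO and 100% = killing by high DMSO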); conditions: LFS_MB_P medulloblastoma cells
# [10] = growth inhibition, single agent and combos, cell-based, chromothripsis tumors, cisplatin or BGB combos (AID 1671450; in the data active = inhibition above about 80%;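 note: cells exposed to compound for four days; 0% = vehicle DMSO and 100% = cell killing by high DMSO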); conditions: HDN33 neuroblastoma cells, stronger effect = higher value
# [11] = growth inhibition, single agents and combos, ICB984, cell-based, cisplatin or BGB combos, synergistic combos for chromothripsis tumors (AID 1671451); conditions: ICB984 medulloblastoma cells, drug combinations, stronger effect = higher value;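 note: cells exposed for 96 hours before readout; 0% = vehicle DMSO and 100% = killing by high DMSO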
# [12] = growth inhibition, single agents and combos, LFS_MB_1R, cell-based, cisplatin or BGB combos, synergistic combos for chromothripsis tumors (AID 1671452; in the data active = inhibition above about 80%;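 note: cells exposed for 96 hours before readout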); conditions: LFS_MB_1R medulloblastoma cells, stronger effect = higher value
# [13] = growth inhibition, single agents and combos, HTB85, cell-based, BGB or cisplatin IC20 combos, synergistic combos for chromothripsis tumors (AID 1671453; in the data active = inhibition above about 80%;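 note: cells exposed for 96 hours before readout; 0% = vehicle DMSO and 100% = high DMSO killing control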); conditions: HTB85 osteosarcoma cells, drug combinations, stronger effect = higher value
# [14] = stronger effect = lower value, cell number ratio, induced over uninduced
# [15] = measured here: relative caspase fold change +Dox/-Dox
# [16] = measured here: total cells with miR-34 induction, stronger effect = lower value
# [17] = measured here: total cells without miR-34 induction
# [18] = measured here: combination with BGB IC40, at 0.05 µM
compound,measurement,setting,value
N=S(=O)(O)Cc1noc2ccccc12,period change,[1],0.1 h (inactive)
same,inhibition,[2],1% (inactive)
same,fluorescence ratio (interference),[3],1 (inactive)
same,fold change,[4]; [14],0.955 (inactive)
same,fold change,[4]; [15],2.62
same,cell count,[4]; [16],9240
same,cell count,[4]; [17],9680
same,z-score,[5],0.5 (inactive)
NC(N)=N[C@@H](CCC(=O)O)C(=O)O,period change,[1],0.01 h (inactive)
same,inhibition,[2],-3% (inactive)
same,fluorescence ratio (interference),[3],1 (inactive)
same,fold change,[4]; [14],0.954 (inactive) and 0.929 (inactive)
same,fold change,[4]; [15],1.36 and 1.31
same,cell count,[4]; [16],9760 and 6110
same,cell count,[4]; [17],10200 and 6580
same,z-score,[5],0.175 (inactive)
COc1cc(=O)n(C)c2c(OCC(O)C(C)(C)O)cccc12 (centres undefined),fluorescence slope change,[6],-8.1% (inactive)
same,period change,[1],-0.165 h (inactive)
same,survival,[7],2.75 (inactive)
same,parasite load remaining,[8],88% (inactive)
same,viability,[8],97.7%
same,fold change,[4]; [14],0.801 (inactive)
same,fold change,[4]; [15],1.04
same,cell count,[4]; [16],8320
same,cell count,[4]; [17],10400
NC[C@H]1O[C@@H](n2cnc3c(N)ncnc32)[C@H](O)[C@@H]1O,inhibition,[2],-3% (inactive)
same,fluorescence ratio (interference),[3],1 (inactive)
same,fold change,[4]; [14],1.07 (inactive)
same,fold change,[4]; [15],1.37
same,cell count,[4]; [16],9860
same,cell count,[4]; [17],9210
same,z-score,[5],1.03 (inactive)
O=C(O)CCC(=O)N1CCCC1C(=O)O (centres undefined),period change,[1],-0.225 h (inactive)
same,inhibition,[2],-2% (inactive)
same,fluorescence ratio (interference),[3],1 (inactive)
same,fold change,[4]; [14],0.97 (inactive)
same,fold change,[4]; [15],1.16
same,cell count,[4]; [16],9450
same,cell count,[4]; [17],9740
same,z-score,[5],0.565 (inactive)
CN(C)C(=O)/N=N/C(=O)N(C)C,period change,[1],0.015 h (inactive)
same,fold change,[4]; [14],1.04 (inactive)
same,fold change,[4]; [15],1.27
same,cell count,[4]; [16],10000
same,cell count,[4]; [17],9690
same,z-score,[5],-1.03 (inactive)
Oc1ccc(Cn2cc[nH]c2=S)cc1,period change,[1],0.16 h (inactive)
same,inhibition,[2],-4% (inactive)
same,fluorescence ratio (interference),[3],1 (inactive)
same,fold change,[4]; [14],0.942 (inactive)
same,fold change,[4]; [15],1.11
same,cell count,[4]; [16],9950
same,cell count,[4]; [17],10600
same,z-score,[5],0.15 (inactive)
Nc1ccccc1NC(=O)CCCCCCC(=O)Nc1ccccc1,fold change,[4]; [14],1.01 (inactive)
same,fold change,[4]; [15],0.802
same,cell count,[4]; [16],5630
same,cell count,[4]; [17],5580
same,inhibition,"[9]; at 0.5 µM, stronger effect = higher value",-12.9% (inactive) and -25.1% (inactive)
same,inhibition,"[9]; measured here: combination with BGB IC20, at 0.005 µM",-23.2% and 0.813%
same,inhibition,"[9]; measured here: combination with BGB IC40, at 0.005 µM",83.8% and -29.2%
same,inhibition,[9]; [18],-12.1% and -1.18%
same,inhibition,"[9]; measured here: combination with cisplatin, at 0.5 µM, stronger effect = higher value",-8.88% and -35.8%
same,inhibition,"[9]; measured here: combination with cisplatin, at 5 µM, stronger effect = higher value",46.8% and 54.9%
same,inhibition,"[10]; BGB combo, at 5 µM",20.6% and 28.7%
same,inhibition,[10]; at 0.5 µM,5.22% (inactive) and 5.82% (inactive)
same,inhibition,"[10]; cisplatin combo, at 5 µM",39.9% and 36.6%
same,inhibition,"[10]; measured here: with BGB IC20 combination, at 0.5 µM",3.82% and 0.196%
same,inhibition,"[10]; measured here: with cisplatin IC20 combination, at 0.5 µM",11.3% and -1.37%
same,inhibition,"[10]; single agent, at 5 µM",23.6% and 28%
same,inhibition,"[11]; BGB IC20 combo, at 0.005 µM",-17.1% and -28%
same,inhibition,"[11]; BGB IC40 combo, at 0.005 µM",-32.5% and -14.2%
same,inhibition,"[11]; BGB IC40 combo, at 0.05 µM",-14.5% and 9.77%
same,inhibition,[11]; at 0.5 µM,-15.5% (inactive) and -30% (inactive)
same,inhibition,"[11]; cisplatin combo, at 0.05 µM",-20.4% and 6.2%
same,inhibition,"[11]; cisplatin combo, at 0.5 µM",-17.3% and -48.3%
same,inhibition,"[11]; cisplatin combo, at 5 µM",-18.3% and -14.7%
same,inhibition,"[11]; measured here: 5 uM single agent, at 5 µM",-14.3% and -5.49%
same,inhibition,[12]; at 0.5 µM,-20.2% (inactive) and -14.9% (inactive)
same,inhibition,[12]; [18],-18.8% and -20.1%
same,inhibition,"[12]; measured here: combination with cisplatin, at 0.5 µM",-21.4% and -9.37%
same,inhibition,"[12]; measured here: combination with cisplatin, at 5 µM",34.7% and 36.3%
same,inhibition,[13]; at 0.5 µM,1.45% (inactive) and -7.23% (inactive)
same,inhibition,"[13]; measured here: with BGB IC20, at 0.5 µM",2.99% and -6.61%
